# Test results taken from article PMC11062922 (Nature Chemical Biology, 2023).
# Where two headings read alike, the source gives them in different places.
# Experiments:
# [1] = tested on: AAK1; parameters: species or system human, MV4-11 + K-562 + COLO205 + SK-N-BE2 + OVCAR-8; conditions: read-out: apparent Kd, n = 1
# [2] = tested on: BMP2K; parameters: species or system human, MV4-11 + K-562 + COLO205 + SK-N-BE2 + OVCAR-8; conditions: read-out: apparent Kd, n = 1
# [3] = tested on: CSNK2A1;CSNK2A3; parameters: species or system human, MV4-11 + K-562 + COLO205 + SK-N-BE2 + OVCAR-8; conditions: read-out: apparent Kd, n = 1
# [4] = tested on: FLT3; parameters: species or system human, MV4-11 + K-562 + COLO205 + SK-N-BE2 + OVCAR-8; conditions: read-out: apparent Kd, n = 1
# [5] = tested on: GAK; parameters: species or system human, MV4-11 + K-562 + COLO205 + SK-N-BE2 + OVCAR-8; conditions: read-out: apparent Kd; compound concentrations:100 nM and 1000 nM (sheet 'Samples'); n = 1
# [6] = tested on: NUAK1; parameters: species or system human, MV4-11 + K-562 + COLO205 + SK-N-BE2 + OVCAR-8; conditions: read-out: apparent Kd, n = 1
# [7] = tested on: PAK4; parameters: species or system human, MV4-11 + K-562 + COLO205 + SK-N-BE2 + OVCAR-8; conditions: read-out: apparent Kd, n = 1
# [8] = target: Q6ZSR9 (human, UniProt Q6ZSR9); parameters: species or system MV4-11 + K-562 + COLO205 + SK-N-BE2 + OVCAR-8; conditions: read-out: apparent Kd, n = 1
# Q6ZSR9, sequence (Q6ZSR9 whole entry, looked up): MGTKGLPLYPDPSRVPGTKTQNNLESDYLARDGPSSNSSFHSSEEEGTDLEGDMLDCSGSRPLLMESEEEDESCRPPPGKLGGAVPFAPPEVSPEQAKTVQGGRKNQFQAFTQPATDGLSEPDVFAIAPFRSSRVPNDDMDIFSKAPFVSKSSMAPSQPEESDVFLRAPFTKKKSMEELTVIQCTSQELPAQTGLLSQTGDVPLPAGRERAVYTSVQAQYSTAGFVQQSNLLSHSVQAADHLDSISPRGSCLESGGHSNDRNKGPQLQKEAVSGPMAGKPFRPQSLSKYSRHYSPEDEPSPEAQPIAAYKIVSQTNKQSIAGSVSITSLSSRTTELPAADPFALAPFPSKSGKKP
# [9] = tested on: SIK2; parameters: species or system human, MV4-11 + K-562 + COLO205 + SK-N-BE2 + OVCAR-8; conditions: read-out: apparent Kd, n = 1
# [10] = tested on: CLK4; parameters: species or system human, MV4-11 + K-562 + COLO205 + SK-N-BE2 + OVCAR-8; conditions: read-out: apparent Kd, n = 1
# [11] = tested on: CSNK2A2; parameters: species or system human, MV4-11 + K-562 + COLO205 + SK-N-BE2 + OVCAR-8; conditions: read-out: apparent Kd; compound concentrations: 100 nM and 1000 nM (sheet 'Samples'), CATDS: 0.17006619432900399; n = 1
# [12] = tested on: GSK3A; parameters: species or system human, MV4-11 + K-562 + COLO205 + SK-N-BE2 + OVCAR-8; conditions: read-out: apparent Kd, compound concentrations: 100 nM and 1000 nM (sheet 'Samples'), n = 1
# [13] = tested on: GSK3B; parameters: species or system human, MV4-11 + K-562 + COLO205 + SK-N-BE2 + OVCAR-8; conditions: read-out: apparent Kd, compound concentrations: 100 nM and 1000 nM (sheet 'Samples'), n = 1
# [14] = tested on: MELK; parameters: species or system human, MV4-11 + K-562 + COLO205 + SK-N-BE2 + OVCAR-8; conditions: read-out: apparent Kd, n = 1
# [15] = tested on: PKN1; parameters: species or system human, MV4-11 + K-562 + COLO205 + SK-N-BE2 + OVCAR-8; conditions: read-out: apparent Kd; compound concentrations: 100 nM and 1000 nM (sheet 'Samples'), CATDS: 8.6733801464620904E-3; n = 1
# [16] = tested on: RET; parameters: species or system human, MV4-11 + K-562 + COLO205 + SK-N-BE2 + OVCAR-8; conditions: read-out: apparent Kd; compound concentrations: 100 nM and 1000 nM (sheet 'Samples'), CATDS: 2.5699150815533801E-2; n = 1
# [17] = tested on: CLK1; parameters: species or system human, MV4-11 + K-562 + COLO205 + SK-N-BE2 + OVCAR-8; conditions: read-out: apparent Kd; compound concentrations: 100 nM and 1000 nM (sheet 'Samples'), CATDS: 0.124159144382542; n = 1
# [18] = tested on: FLT4; parameters: species or system human, MV4-11 + K-562 + COLO205 + SK-N-BE2 + OVCAR-8; conditions: read-out: apparent Kd; compound concentrations: 100 nM and 1000 nM (sheet 'Samples'), CATDS: 1.8307563949858899E-2; n = 1
# [19] = compound concentrations:100 nM and 1000 nM (sheet 'Samples')
smiles,measurement,setting,value
Cc1cccc(Nc2nc(N[C@H]3CCNC3)ncc2C(N)=O)c1.Cl [GSK2197149A],potency estimated from few doses,[1]; [19],64.6 nM
same,potency estimated from few doses,[2]; [19],540 nM
same,potency estimated from few doses,[3]; [19],2150 nM
same,potency estimated from few doses,[4]; [19],1070 nM
same,potency estimated from few doses,[5],343 nM
same,potency estimated from few doses,[6]; [19],1690 nM
same,potency estimated from few doses,[7]; [19],562 nM
same,potency estimated from few doses,[8]; [19],85.6 nM
same,potency estimated from few doses,[9]; [19],603 nM
O=C(O)C(F)(F)F.O=c1[nH]ccc2nc(N[C@@H]3CCNC3)nc(Nc3ccc4c(c3)S(=O)(=O)CC4)c12 [GSK2181306A],potency estimated from few doses,"[1]; compound concentrations: 100 nM and 1000 nM (sheet 'Samples'), CATDS: 1.0213142208507E-2",800 nM
same,potency estimated from few doses,"[2]; compound concentrations: 100 nM and 1000 nM (sheet 'Samples'), CATDS: 1.9243702463248E-2",190 nM
same,potency estimated from few doses,"[10]; compound concentrations: 100 nM and 1000 nM (sheet 'Samples'), CATDS: 8.1810149624153006E-3",1760 nM
same,potency estimated from few doses,"[3]; compound concentrations: 100 nM and 1000 nM (sheet 'Samples'), CATDS: 0.112951755046268",11.3 nM
same,potency estimated from few doses,[11],6.46 nM
same,potency estimated from few doses,"[4]; compound concentrations: 100 nM and 1000 nM (sheet 'Samples'), CATDS: 8.5928839760778392E-3",1430 nM
same,potency estimated from few doses,[12]; CATDS: 1.81293399995681E-2,213 nM
same,potency estimated from few doses,[13]; CATDS: 1.53717620719534E-2,296 nM
same,potency estimated from few doses,"[14]; compound concentrations: 100 nM and 1000 nM (sheet 'Samples'), CATDS: 8.8391559742386702E-3",1290 nM
same,potency estimated from few doses,"[6]; compound concentrations: 100 nM and 1000 nM (sheet 'Samples'), CATDS: 6.4011411937308901E-2",25.9 nM
same,potency estimated from few doses,"[7]; compound concentrations: 100 nM and 1000 nM (sheet 'Samples'), CATDS: 3.0355378859093798E-2",85 nM
same,potency estimated from few doses,[15],1380 nM
same,potency estimated from few doses,"[8]; compound concentrations: 100 nM and 1000 nM (sheet 'Samples'), CATDS: 1.2146463936907201E-2",503 nM
same,potency estimated from few doses,[16],113 nM
same,potency estimated from few doses,"[9]; compound concentrations: 100 nM and 1000 nM (sheet 'Samples'), CATDS: 1.23582822640132E-2",483 nM
COc1ccc(-c2cc3c(N)ncnc3o2)cc1 [GW642138X],potency estimated from few doses,"[1]; compound concentrations: 100 nM and 1000 nM (sheet 'Samples'), CATDS: 9.3740609603759906E-2",2100 nM
COc1cc(Nc2nccc(-c3cnn4ncccc34)n2)cc(OC)c1 [GW801372X],potency estimated from few doses,"[1]; compound concentrations: 100 nM and 1000 nM (sheet 'Samples'), CATDS: 3.8573145954119099E-2",184 nM
same,potency estimated from few doses,"[2]; compound concentrations: 100 nM and 1000 nM (sheet 'Samples'), CATDS: 1.7916348880173499E-2",1820 nM
same,potency estimated from few doses,[17],18.2 nM
same,potency estimated from few doses,"[10]; compound concentrations: 100 nM and 1000 nM (sheet 'Samples'), CATDS: 0.10081286200227101",26.6 nM
same,potency estimated from few doses,"[4]; compound concentrations: 100 nM and 1000 nM (sheet 'Samples'), CATDS: 0.110722345436643",22.4 nM
same,potency estimated from few doses,[18],1650 nM
same,potency estimated from few doses,[12]; CATDS: 2.1356053852556199E-2,929 nM
same,potency estimated from few doses,[13]; CATDS: 3.2546275447974102E-2,277 nM
same,potency estimated from few doses,"[6]; compound concentrations: 100 nM and 1000 nM (sheet 'Samples'), CATDS: 5.2338687670537398E-2",94.5 nM
same,potency estimated from few doses,"[7]; compound concentrations: 100 nM and 1000 nM (sheet 'Samples'), CATDS: 2.0251882597793001E-2",1120 nM
same,potency estimated from few doses,"[8]; compound concentrations: 100 nM and 1000 nM (sheet 'Samples'), CATDS: 3.9611085380352497E-2",173 nM
Cc1cc(-c2ccnc(Nc3cccc(C#N)c3)n2)cc(C)c1O [GSK1440913A],potency estimated from few doses,"[1]; compound concentrations: 100 nM and 1000 nM (sheet 'Samples'), CATDS: 0.22953291556049499",120 nM
same,potency estimated from few doses,"[2]; compound concentrations: 100 nM and 1000 nM (sheet 'Samples'), CATDS: 0.10539472264710199",564 nM
same,potency estimated from few doses,"[8]; compound concentrations: 100 nM and 1000 nM (sheet 'Samples'), CATDS: 0.240078758272596",111 nM
CC(C)Nc1cc(-c2ccc3c(N)n[nH]c3c2)nc(N)n1 [GSK2221681A],potency estimated from few doses,[1]; [19],149 nM
same,potency estimated from few doses,[2]; [19],947 nM
same,potency estimated from few doses,[10]; [19],1550 nM
same,potency estimated from few doses,[14]; [19],1130 nM
same,potency estimated from few doses,[8]; [19],220 nM
